HCV inhibitor: blocks hepatitis C virus; Potency, µM (highest dose often 41.8 µM), for inactives: at the top dose activity change, negative = inhibition, most hits filed as inhibitors; Huh7.5.1 HCVcc-Cre infection, luciferase reporter, 44 h; hit rate 3.4% among 340,000; active = well fitted inhibition curve with a large enough effect; inconclusive = small, poorly fitted or top-dose-only effect, or another doubt; inactive = no such curve, though single readings can be large or run the other way; also: potency is read from the fitted curve at half-maximal effect
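Compounds are dispensed onto cells plated 4 h earlier at 1,000 per well, with HCVcc-Cre virus (about 0.5 moi) added next. Following 44 h of culture, luminescent signal is measured for 15 sec after 15 min with substrate at room temperature.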
Marburg entry inh: blocks Marburg virus binding to or entry into cells | Marburg virus pseudotyped entry inhibition, cell reporter | Potency, µM (highest dose often 37.8 µM), for inactives: at the top dose activity change, negative = inhibition, actives largely listed as inhibitors | hit rate 1.8% among 300,000 | AID 540276; calls by dose curve; tested in HEK293 cells; also: potency is read from the fitted curve at half-maximal effect
HCMV antiviral: human cytomegalovirus inhibition; HFF cells, HCMV-luciferase reporter, 72 h; stronger effect = lower value; AID 1259415; hit rate 4.5% among 410,000; activity change, negative = inhibition, % at 57.5 µM; in the data active = activity change below about -60%; inconclusive = no clear call, values can overlap the other calls; inactive = above about -39%
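Compounds were evaluated in HFFs infected with an HCMV luciferase reporter virus (MOI 1 PFU/cell). Luciferase in lysates collected 72 h post infection served as the replication measure.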
FMDV inh: foot and mouth disease virus antiviral activity | hit rate 1.2% among 410,000 | Potency, µM (titrated, usually from 57.9 µM), without a hit: top-dose activity change, negative = inhibition, usual class: inhibitors | FMDV antiviral cell-based qHTS; calls by dose curve; tested in HEK293T cells; also: read-out not given here; potency is read from the fitted curve at half-maximal effect; nearly all actives have a fitted effect of over 45% in size
Lassa entry inh: Lassa virus entry inhibition | Potency, µM (titrated, usually from 37.9 µM), inactives show top-dose activity change, negative = inhibition, usual class: inhibitors | hit rate 1.2% among 300,000 | Lassa virus pseudotype entry inhibition, cell reporter; calls by dose curve; tested in HEK293 cells; also: potency is read from the fitted curve at half-maximal effect; nearly all actives have a fitted effect of over 50% in size
* marks the source's active call; other numbers are inactive results; ? = inconclusive; nt = no result shown; ! = not confirmed by another sample; [ ] = remark or other dose. The list is not random: actives were taken first. Their share in the collection is about 7.9%. % is scaled to controls: 0 for no effect and ±100 for the full control effect.

SMILES	HCV inhibitor	Marburg entry inh	HCMV antiviral	FMDV inh	Lassa entry inh
CCCCOCCCNc1ncnc2c1[nH]c1ccccc12	8.9µM*	5.2µM*	?	11µM*	?
Cc1ccc(-c2nc(S(=O)(=O)c3ccccc3)c(SCC(=O)NCC3CCCO3)o2)cc1 (stereo unspecified)	?	-11%[46.1 µM]	-60*	-17%	?
COC(=O)c1ccc(S(=O)(=O)N2CCCN(Cc3cccc(Br)c3F)CC2)n1C	?	nt	-74*	?	nt
CCOc1cccc(CN2CCCC(N3CCN(c4cccc(Cl)c4)CC3)C2)c1O (stereo unspecified)	-12%	?	49	-24%	-1%[46.1 µM]
N#Cc1ccc2c(c1)nc1ccccn12	5%	12%[46.1 µM]	?	22%	-2%
CC(=O)Nc1ccc2nc(NC(=O)COc3ccc([N+](=O)[O-])cc3)sc2c1	6%	-12%[46.1 µM]	3	1%	4%
COc1ccc(COC(=O)N/N=C2\C[C@@H](O)[C@@H](O)[C@@H]3[C@@H]4C(=O)N(Cc5ccccc5)C(=O)[C@@H]4CC[C@H]23)cc1	nt	-25%[14.2 µM]	nt	nt	nt
CCN1/C(=C\C=C\C2=[N+](CC)c3ccccc3C2(C)C)C(C)(C)c2ccccc21	0.56µM*	0.71µM*	nt	35µM*	0.79µM*
O=C(CSc1nccc(=O)[nH]1)N1N=C2/C(=C/c3ccco3)CCCC2C1c1ccco1 (stereo unspecified)	-1%	-2%[46.1 µM]	-11	-12%	-6%
O=C1CCCc2cc(S(=O)(=O)N3CCCC(C(=O)Nc4ccc(F)c(Cl)c4)C3)ccc2N1 (stereo unspecified)	nt	nt	-40	32µM*	-27%[46.1 µM]
O=C(/C=C/c1ccccc1)/C=C/c1ccccc1	?	9.2µM*	-73*	?	?
CCc1ccc2oc(C(=O)N(Cc3cccc(Cl)c3)Cc3ccco3)c(C)c2c1	nt	4%[46.1 µM]	3	-20%	-18%[46.1 µM]
COCCN1C=C(C(=O)OC)C(c2cc(Br)c(OC)c(OC)c2)C(C(=O)OC)=C1	-25%	-23%	42	-25%	11µM*
CCc1cccc(NS(=O)(=O)c2ccc3c(c2)NC(=O)C(C)S3)c1 (stereo unspecified)	?	nt	0	2%	nt
COc1ccc(OC)c(C(c2nnnn2CCc2ccccc2)N2CCN(c3ccccc3)CC2)c1 (stereo unspecified)	?	?	-12	18%	10µM*
CC(=O)N1CCCc2cc(S(=O)(=O)N3CCCC(C(=O)N4CCN(c5cc(C)ccc5C)CC4)C3)ccc21 (stereo unspecified)	10µM*	?	-78*!	28µM*	5.6µM*
C=C(CO[C@@H]1C=C[C@@H](c2ccccc2)O[C@@H]1COC)c1ccccc1	nt	-4%[14.2 µM]	nt	nt	nt
COc1ccc(Cn2c(C(=O)O)c(CNC3CCCCCC3)c3ccc(OC)cc32)cc1	nt	nt	-100*	-3%	3%[46.1 µM]
COc1ccc(S(=O)(=O)N2CCOC2CNC(=O)C(=O)NCCc2ccc(OC)c(OC)c2)cc1C (stereo unspecified)	11µM*	?	-39	?	?
COc1ccc(C(N)c2csc(Nc3ccc(C(F)(F)F)cn3)n2)cc1 (stereo unspecified)	nt	nt	38	-24%	nt
CCCCNC(=O)C1(C)CCCCN1Cc1ccccc1-c1ccccc1 (stereo unspecified)	nt	nt	0	-31%	nt
Cc1ccccc1OCC(=O)N1N=C(C(F)(F)F)CC1(O)C(C)(C)C (stereo unspecified)	-4%	10%	2	-21%	0%
COc1ccc(N2CCN(c3ncnc4c3cnn4-c3ccc(C)c(Cl)c3)CC2)cc1	nt	nt	-39	-1%	20%[46.1 µM]
O=C(CSc1nc(-c2ccc(F)cc2)cc(C(F)(F)F)n1)NCc1ccccc1	nt	?	-25	-23%	?
O=C(CSc1cccc2cccnc12)N1CCCC1	0.71µM*	?	?	?	?
SMILES	HCV inhibitor	Marburg entry inh	HCMV antiviral	FMDV inh	Lassa entry inh
O=C(CSc1ccc(-c2cccc([N+](=O)[O-])c2)nn1)N1CCCCC1	1%	0%[46.1 µM]	16	-7%	2%[46.1 µM]
Oc1ccc(CN2CCN(Cc3ccccc3)CC2)c2cccnc12	10µM*	-13%	52	-7%	?
Nc1ncnc(Nc2ccccn2)c1[N+](=O)[O-]	?	-1%[46.1 µM]	-27	-17%	3%
CCCOc1ccc(-c2c(C(=O)N/N=C/C3CCCCC3)nnn2-c2nonc2N)cc1	-7%	nt	7	-5%	nt
CCCCn1c(SCC(=O)c2ccc3c(c2)OCCO3)nnc1-c1ccoc1C	3%	11µM*	15	-18%	-29%
Cc1csc2c(N3CCN(C(=O)Nc4ccccc4)CC3)ncnc12	?	?	?	22µM*	-7%
Cc1ccc(NC(=O)CCNS(=O)(=O)c2ccc3c(c2)CCC(=O)N3)c(Br)c1	-18%	nt	17	-1%	nt
O=[N+]([O-])c1cc(-c2cnc3ccccc3n2)ccc1Oc1ccc(Cl)cc1	?	nt	44	25%	nt
CCOC(=O)c1c(C)n(-c2ccc(F)cc2)c2ccc(O)cc12	8.9µM*	nt	nt	?	nt

Screening results as filed in PubChem.
